# Bioassay records from PubChem BioAssay.
# Hits are enriched below; roughly 8.3% of the tested compounds scored in any of these assays.
# HCMV antiviral – blocks human cytomegalovirus replication. HFF cells, HCMV-luciferase reporter, 72 h; stronger effect = lower value. activity change, negative = inhibition, % at 57.5 µM. 410,000 tested, 4.5% active. AID 1259415; in the data active = activity change below about -60%; inconclusive = no clear call, values can overlap the other calls; inactive = above about -39%
#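 Luciferase read-out from HCMV-luciferase-infected HFFs (MOI 1 PFU/cell) 72 h post infection at 37C; compounds added after 16 h cell attachment; activity normalized between buffer-only basal and Salinomycin (10uM) inhibitor controls.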
# FMDV inh – antivirals against foot and mouth disease virus | FMDV antiviral cell-based qHTS | Potency, µM (highest dose often 57.9 µM), inactives show top-dose activity change, negative = inhibition, usual class: inhibitors | 410,000 tested, 1.2% active | AID 1159524; calls by dose curve; tested in HEK293T cells; note: read-out not given here; potency is the fitted concentration of half-maximal effect; nearly all actives have a fitted effect of over 45% in size
# FBPA Giardia inh – inhibitors of Giardia lamblia fructose-1,6-bisphosphate aldolase; A8B2U2; purified Giardia FBPA; Potency, µM (series often up to 59.6 µM), inactives show at the highest dose activity, negative = inhibition, usual class: inhibitors; 290,000 tested, 0.71% active; AID 2451; note: potency is the fitted concentration of half-maximal effect; nearly all actives have a fitted effect of over 55% in size
# Target sequence (A8B2U2 whole entry, looked up): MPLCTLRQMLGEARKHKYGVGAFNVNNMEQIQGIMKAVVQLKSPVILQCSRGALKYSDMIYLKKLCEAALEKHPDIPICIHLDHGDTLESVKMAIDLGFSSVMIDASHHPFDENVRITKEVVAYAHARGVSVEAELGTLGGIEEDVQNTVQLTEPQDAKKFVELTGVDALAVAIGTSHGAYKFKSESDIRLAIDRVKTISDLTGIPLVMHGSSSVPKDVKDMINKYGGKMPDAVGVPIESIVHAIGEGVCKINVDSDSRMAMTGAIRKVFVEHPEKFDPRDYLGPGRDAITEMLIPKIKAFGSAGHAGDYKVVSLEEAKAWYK
#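 Giardia FBPA (40 nM reagent) was preincubated 10 min at RT with compound (up to 57.5 uM final), then substrate plus GAPDH/TPI/NAD/arsenate coupling system with diaphorase/resazurin was added; resorufin fluorescence (525/598 nm) was read after 20 min.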
# Marburg entry inh – blocks Marburg virus binding to or entry into cells; Marburg virus pseudotyped entry inhibition, cell reporter; Potency, µM (series often up to 37.8 µM), without a hit: at the top dose activity change, negative = inhibition, most hits filed as inhibitors; 300,000 tested, 1.8% active; calls by dose curve; tested in HEK293 cells; note: potency is the fitted concentration of half-maximal effect
# Lassa entry inh – Lassa virus entry inhibition; Lassa virus pseudotype entry inhibition, cell reporter; Potency, µM (titrated, usually from 37.9 µM), without a hit: at the top dose activity change, negative = inhibition, hits mostly inhibitors; 300,000 tested, 1.2% active; AID 540256; calls by dose curve; tested in HEK293 cells; note: potency is the fitted concentration of half-maximal effect; nearly all actives have a fitted effect of over 50% in size
# HCV inhibitor – HCV inhibition | Huh7.5.1 HCVcc-Cre infection, luciferase reporter, 44 h | Potency, µM (series often up to 41.8 µM), for the others: top-dose activity change, negative = inhibition, most hits filed as inhibitors | 340,000 tested, 3.4% active; note: potency is the fitted concentration of half-maximal effect
#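 Cells (1,000/well) were plated 4 h before compound, then infected with HCVcc-Cre virus (~0.5 moi). After 44 h further culture, infection was read as luciferase luminescence following a 15 min substrate incubation at room temperature.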
# Active calls of the source: *; ? = inconclusive; . = not tested or not shown; [ ] = another dose, or the depositor's remark. Unless noted, calls come from the whole dose curve; as a rule, active = well fitted curve in the direction sought with a large enough effect; inconclusive = small, poorly fitted or top-dose-only effect, or another doubt; inactive = no such curve, though single readings can be large; an effect the other way counts as inactive or inconclusive. % is set by controls: 0 for no effect and ±100 for the full control effect.
SMILES,HCMV antiviral,FMDV inh,FBPA Giardia inh,Marburg entry inh,Lassa entry inh,HCV inhibitor
CCCn1c(=O)c(C(=O)NCc2ccccc2Cl)c(O)c2ccccc21,-37,-14%,3%,1%,?,13µM*
O=C(Nc1sc2c(c1C(=O)O)CCC2)c1ccccc1,84,22%,-26%,7.3µM*,?,3%
c1ccc(Sc2nc(N3CCCCC3)nc(N3CCCCC3)n2)nc1,-6,-9%,-1%,-25%,-4%,10µM*
CCOC(=O)C1=C(C)N=C2c3ccccc3C(=O)C2C1c1ccc(Cl)cc1 (stereo not drawn),-80*,?,-5%,?,?,16µM*
COc1ccccc1C(=O)Nc1ccccc1OCc1cc(=O)n2ccccc2n1,-13,2%,.,.,-9%[46.1 µM],.
CCN(CC#CCC(O)(c1ccccc1)C1CCCC1)C(C)C (stereo not drawn),-7,-16%,.,?,-9%,?
CC(C)Cn1[nH]c2c3c(ccc2c1=O)C(=O)c1ccccc1C3=O,.,-2%,?,-28%,?,11µM*
C/C(=N\N1CCN(C2c3ccccc3-c3ccccc32)CC1)c1ccncc1,-35,13µM*,.,8%,15%,15%
Cc1ccc(N)c(C)c1,-21,0%,.,.,.,-24%
Cc1ccc(Oc2ccc(OCC(=O)NC(CC(C)C)C(=O)O)cc2)cc1 (stereo not drawn),-65*,2%,14%,?,0%,13%
O=C(C1CC1)N1CCc2cc(Br)cc(S(=O)(=O)Nc3ccc(C(F)(F)F)cc3)c21,-17,-11%,.,?,?,.
Cc1cccc(Cl)c1OCCN1CCCC1,16,-25%,25µM*,1%,?,?
COc1ccc(-c2ccc3c(c2)CN(c2cccc(Cl)c2)Cc2cnnn2-3)cc1,-102*,-17%,.,.,.,.
CCC(=O)[C@]12O[C@@]3(C4C(=O)OCCC41)N(Cc1ccccc1)C(C)=C(C(=O)OC)C(c1ccccc1)N3C2=O (stereo partly drawn),.,.,-1%[12.9 µM],.,.,.
CCOc1ccc(NC(=O)CN(C)C(=O)CC2CCCCC2)cc1OCC,-68*,-11%,.,.,.,?
CO/N=C(\C(=O)N[C@@H]1C(=O)N2C(C(=O)O)=C(COC(N)=O)CS[C@@H]12)c1ccco1,.,.,-14%[21.7 µM],.,.,.
COc1ccc(C(=O)Nc2ccccc2N2CCCCC2)cc1[N+](=O)[O-],-63*,?,-7%,.,.,?
CCCN1CCc2cccc3c2C1Cc1ccc(O)c(O)c1-3 (stereo not drawn),.,-8%,13µM*,?,.,.
CC(C)CCNC(=O)c1cc(C(=O)c2cc(Br)ccc2O)cn(CCC(C)C)c1=O,-73*,?,4%,-19%[46.1 µM],2%,?
COc1ccc(-c2csc(NC(=O)c3c(C)noc3C)n2)cc1F,-37,40µM*,.,?,1%,?
CCc1nnc2c3ccccc3nc(Nc3ccc(F)c(Cl)c3)n12,0,?,.,3%[46.1 µM],0%[46.1 µM],.
Cc1cc(C)c(C#N)c(SCc2ccccc2[N+](=O)[O-])n1,-97*,0%,-1%,-7%,0%,-23%
Cc1ccc(C2C3=C(CC(C)(C)CC3=O)N=C3c4ccccc4C(=O)C32)cc1 (stereo not drawn),-68*,?,-12%,?,?,?
COCC(C)NC(=O)CSc1nc(-c2ccccc2)c(-c2ccccc2)o1 (stereo not drawn),-67*,.,6%,?,?,?
Cc1ccc(CNC(=O)C2CCC(CNS(=O)(=O)c3ccc4c(c3)CCCC(=O)N4)CC2)cc1 (stereo not drawn),36,-3%,.,.,2%[46.1 µM],.
SMILES,HCMV antiviral,FMDV inh,FBPA Giardia inh,Marburg entry inh,Lassa entry inh,HCV inhibitor
CC(=O)OC[C@@H]1O[C@@H](O/N=C2/C[C@@H](O)[C@@H](O)[C@@H]3[C@@H]4C(=O)N(Cc5ccccc5)C(=O)[C@H]4CC[C@H]23)[C@H](OC(C)=O)[C@H](OC(C)=O)[C@@H]1OC(C)=O,.,.,-1%[12.9 µM],.,.,.
CCOc1ccc(-n2c(C)c(C(C)=O)c3cc(OC(C)=O)ccc32)cc1,-78*,?,-3%,.,.,?
O=C(Nc1ccc(Oc2ccccc2)cc1)c1cnc2n(c1=O)CCS2,-86*,?,5%,.,.,?
O=C(NCCOc1ccccc1)O[C@@H]1C(=O)c2cc(Br)ccc2O[C@H]1c1ccc2c(c1)OCO2,.,.,1%,?,.,.
COc1ccc(C(=O)Nc2ccc(OCc3ccccc3)cc2)cc1[N+](=O)[O-],10,0%,2%,?,-9%,?
Cc1ccc(-c2nc3sc(C(N)=O)c(N)c3c3c2CCCC3)cc1,-30,-30%,19%,?,?,?
CC(C)(C)c1cc(=O)n(-c2ccccc2)[nH]1,37,12%,0.63µM*,?,?,1%
O=C(c1ccccc1)c1ccc(NCCCn2ccnc2)c([N+](=O)[O-])c1,?,10%,-1%,?,?,35µM*
CC(c1ccccc1)N1C(=O)c2ccc(C(=O)Nc3ccccc3C(=O)O)cc2C1=O (stereo not drawn),-80*,20%,.,.,.,-1%
Cc1cc(OCCCn2ccnc2)ccc1C(C)C,-13,-9%,-19%,1%,14%,-21%
O=C(NCCCc1ccccc1)c1c(O)nc2sccn2c1=O,-64*,-3%,.,-9%,14%,-9%
C#C[C@@]1(O)CC[C@@H]2[C@@H]3CCC4=CC(=O)CC[C@@H]4[C@H]3CC[C@]21C,.,.,0%[21.7 µM],.,.,.
CCOC(=O)C1CCCN(C(=O)c2cnn(-c3nccc(-c4cc(C)sc4C)n3)c2C)C1 (stereo not drawn),.,26%,.,.,.,.
CCC(=O)NC(Nc1sc2c(c1C(=O)OC)CCN(C)C2)(C(F)(F)F)C(F)(F)F,-101*,14%,-28%,-18%,1%,4%
OCC1(Cc2ccccc2)CCN(Cc2cnc(-c3cccc4ccccc34)nc2)CC1,13,?,-7%,?,14%[46.1 µM],-25%
CCOc1ccc(NC(=O)CN(C)C(=O)CC2CCCC2)cc1OCC,16,-19%,.,.,.,-8%
O=C(NC(=S)Nn1cnnc1)c1ccccc1Cl,-38,5%,?,3%[46.1 µM],30%[46.1 µM],7%
C=CCOC(=O)C1(C(NC(=O)OC)c2ccccc2)C(=O)Cc2ccccc21 (stereo not drawn),.,.,-2%,-21%[14.2 µM],.,.
COc1cc(/C=C/c2nc3ccccc3c(=O)n2-c2ccccc2O)ccc1O,-83*,-24%,-19%,?,?,?
CCc1ccc(C(=O)CSc2ncn[nH]2)cc1,-4,36%,?,0%,15%,20%
Cc1csc(NC(=O)c2ccc(N3CCCC3=O)cc2)n1,-40,-78%,-7%,1.6µM*,?,-19%
CC/C(=N\Nc1ccnc2cc(Cl)ccc12)c1ccc(O)cc1,20,-3%,2%,?,?,?
